{"source": "the antibiotic and cytotoxicity screens of Wong et al. (2023)", "note": "Screen size: about 39,000 compounds; about 500 (1.3%) were called active. Only a selection was taken, and actives are over-represented in it overall.", "data": [{"tested_on": "S. aureus RN4220", "assay": "growth inhibition call (relative growth <= 0.2)", "details": "50 µM", "values": [{"smiles": "COc1cccc(NC(=O)C[C@H]2CC[C@@H]3[C@@H](COc4ccc(NC(=O)C5CCOCC5)cc4C(=O)N3C)O2)c1", "growth inhibition call": "inactive"}, {"smiles": "CCN(CC)C(=S)SSC(=S)N(CC)CC", "growth inhibition call": "active"}, {"smiles": "C[C@@H]1CCCCO[C@@H](CN(C)S(=O)(=O)c2cccs2)[C@H](C)CN([C@H](C)CO)C(=O)c2cc(NC(=O)Nc3ccc(F)cc3)ccc2O1", "growth inhibition call": "inactive"}, {"smiles": "Cc1cc(C)c(S(N)(=O)=O)cc1S(N)(=O)=O", "growth inhibition call": "inactive"}, {"smiles": "C[C@H](CO)N1C[C@H](C)[C@H](CN(C)Cc2ccccc2)Oc2ccc(NC(=O)CCN3CCOCC3)cc2CC1=O", "growth inhibition call": "inactive"}, {"smiles": "C[C@@H]1CN([C@@H](C)CO)C(=O)c2c(c3ccccc3n2C)-c2ccccc2CO[C@H]1CN(C)Cc1ccc(F)cc1", "growth inhibition call": "inactive"}, {"smiles": "C[C@H]1CN([C@@H](C)CO)S(=O)(=O)c2ccc(C#CCN(C)C)cc2O[C@@H]1CN(C)C(=O)c1ccccc1F", "growth inhibition call": "inactive"}, {"smiles": "CCOc1ccc(Nc2c3ccccc3nc3ccccc23)cc1", "growth inhibition call": "inactive"}, {"smiles": "C[C@H](CO)N1C[C@H](C)[C@@H](CN(C)CC2CC2)Oc2ccc(NS(=O)(=O)c3cccs3)cc2C1=O", "growth inhibition call": "inactive"}, {"smiles": "Cc1noc(C)c1NC(=O)Nc1ccc2c(c1)C(=O)N([C@@H](C)CO)C[C@H](C)[C@@H](CN(C)C(=O)Nc1ccc(C(F)(F)F)cc1)O2", "growth inhibition call": "inactive"}, {"smiles": "C[C@H]1CCCCO[C@@H](CN(C)C(=O)Nc2ccc3c(c2)OCO3)[C@@H](C)CN([C@@H](C)CO)C(=O)c2cc(NC(=O)CCC(F)(F)F)ccc2O1", "growth inhibition call": "inactive"}, {"smiles": "Cc1ccc(S(=O)(=O)N(C)C[C@H]2OCCCC[C@@H](C)Oc3ccc(NC(=O)CCCCCC(=O)Nc4ccccc4N)cc3C(=O)N([C@H](C)CO)C[C@@H]2C)cc1", "growth inhibition call": "inactive"}, {"smiles": "COc1ccc(NC(=O)N(C)C[C@H]2Oc3c(NC(=O)c4ccc(-c5nccs5)cc4)cccc3C(=O)N([C@@H](C)CO)C[C@H]2C)cc1", "growth inhibition call": "inactive"}, {"smiles": "COc1ccc(S(=O)(=O)N(C)C[C@H]2Oc3c(NS(=O)(=O)c4c(C)noc4C)cccc3C(=O)N([C@@H](C)CO)C[C@@H]2C)cc1", "growth inhibition call": "inactive"}, {"smiles": "COc1cc(O)c(C(=O)O)c(O)c1", "growth inhibition call": "inactive"}, {"smiles": "C[C@H](CO)N1C[C@H](C)[C@H](CN(C)C(=O)Nc2ccc3c(c2)OCO3)Oc2c(NC(=O)Nc3ccc(C(F)(F)F)cc3)cccc2C1=O", "growth inhibition call": "active"}, {"smiles": "CC1(C)SC2C(NC(=O)C(C(=O)[O-])c3ccccc3)C(=O)N2C1C(=O)[O-].[Na+].[Na+]", "note": "(configuration not stated)", "growth inhibition call": "active"}, {"smiles": "C[C@H]1CCCCO[C@H](CN(C)C(=O)CCC(F)(F)F)[C@@H](C)CN([C@@H](C)CO)C(=O)c2cc(NC(=O)Cc3ccccc3)ccc2O1", "growth inhibition call": "inactive"}, {"smiles": "Cc1ccc(S(=O)(=O)Nc2ccc3c(c2)CC(=O)N([C@@H](C)CO)C[C@@H](C)[C@@H](CN(C)CC2CC2)O3)cc1", "growth inhibition call": "inactive"}, {"smiles": "O=C(/C=C/c1cccc(-c2cn(CC(=O)N3CCC4(CC3)C(=O)NCN4c3ccccc3)nn2)c1)NO", "growth inhibition call": "inactive"}, {"smiles": "O=C1C=CC(=O)N1", "growth inhibition call": "active"}, {"smiles": "O=C1OC2(c3ccc(O)cc3Oc3cc(O)ccc32)c2ccccc21", "growth inhibition call": "inactive"}, {"smiles": "C[C@@H]1CN([C@H](C)CO)C(=O)c2cc(NC(=O)Nc3ccc4c(c3)OCO4)ccc2O[C@@H](C)CCCCO[C@@H]1CN(C)C(=O)CCC(F)(F)F", "growth inhibition call": "inactive"}, {"smiles": "C[C@H]1CCCCO[C@@H](CN(C)C(=O)Nc2ccc3c(c2)OCO3)[C@@H](C)CN([C@@H](C)CO)C(=O)c2cc(NS(=O)(=O)c3ccccc3)ccc2O1", "growth inhibition call": "inactive"}, {"smiles": "C[C@@H]1CN([C@H](C)CO)S(=O)(=O)c2ccc(C#Cc3ccccc3)cc2O[C@@H]1CN(C)C(=O)CN(C)C", "growth inhibition call": "active"}, {"smiles": "O=C(Nc1ccccc1)c1ccccc1", "growth inhibition call": "inactive"}, {"smiles": "c1ccc(CCNc2ccnc3cc4ccccc4cc23)cc1", "growth inhibition call": "active"}, {"smiles": "COc1ccccc1NC(=O)Nc1ccc2c(c1)OC[C@@H](C)N(Cc1ccccc1Cl)C[C@@H](C)[C@H](OC)CN(C)C2=O", "growth inhibition call": "inactive"}, {"smiles": "O=C(C[C@@H]1CC[C@@H]2[C@H](COC[C@@H](O)CN2C(=O)c2ccncc2)O1)NCc1ccc(-c2ccccc2)cc1", "growth inhibition call": "inactive"}, {"smiles": "CC(C)NC(=O)N(C)C[C@@H]1Oc2c(NS(=O)(=O)c3ccc(F)cc3)cccc2C(=O)N([C@H](C)CO)C[C@H]1C", "growth inhibition call": "inactive"}, {"smiles": "C[C@@H]1CN([C@@H](C)CO)S(=O)(=O)c2ccc(-c3cccc(C#N)c3)cc2O[C@H]1CN(C)C(=O)c1cccnc1", "growth inhibition call": "inactive"}, {"smiles": "COc1ccc(C2=N[C@@H](c3ccc(Cl)cc3)[C@@H](c3ccc(Cl)cc3)N2C(=O)N2CCNC(=O)C2)c(OC(C)C)c1", "growth inhibition call": "active"}, {"smiles": "N#CC(c1ccc(Cl)cc1)c1c(Cl)cc(-n2ncc(=O)[nH]c2=O)cc1Cl", "note": "(configuration not stated)", "growth inhibition call": "active"}, {"smiles": "CCCCN(CCCC)CCCOC(=O)c1ccc(N)cc1.O=S(=O)(O)O", "growth inhibition call": "inactive"}, {"smiles": "CCCN(C)C[C@@H]1OCCCC[C@@H](C)Oc2ccc(NC(=O)c3ccccc3)cc2C(=O)N([C@H](C)CO)C[C@@H]1C", "growth inhibition call": "inactive"}, {"smiles": "C[C@H](CO)N1C[C@H](C)[C@@H](CN(C)Cc2ccc(-c3ccccc3)cc2)Oc2c(NS(=O)(=O)c3ccc(F)cc3)cccc2C1=O", "growth inhibition call": "inactive"}, {"smiles": "CN(C)c1cc[n+](C(=O)N2CCOCC2)cc1", "growth inhibition call": "inactive"}, {"smiles": "O=C(C[C@H]1CC[C@H]2[C@@H](COC[C@H](O)CN2C(=O)Nc2cccc(F)c2)O1)NCCCN1CCOCC1", "growth inhibition call": "inactive"}, {"smiles": "C[C@@H]1CCCCO[C@H](CN(C)C(=O)Nc2ccc(C(F)(F)F)cc2)[C@H](C)CN([C@H](C)CO)C(=O)c2cc(NS(=O)(=O)c3cn(C)cn3)ccc2O1", "growth inhibition call": "inactive"}, {"smiles": "C[C@@H]1CN([C@H](C)CO)C(=O)c2cccc(NC(=O)NC3CCCCC3)c2O[C@H]1CN(C)C(=O)Nc1cccc2ccccc12", "growth inhibition call": "inactive"}, {"smiles": "Cc1cc(=O)n2nc(CC(=O)NCCCn3c(C)cccc3=O)nc2[nH]1", "growth inhibition call": "inactive"}, {"smiles": "N[C@@H](C(=O)N[C@@H]1C(=O)N2C(C(=O)O)=C(Cl)CC[C@H]12)c1ccccc1", "growth inhibition call": "active"}, {"smiles": "CC(C)C[C@@H]1NC(=O)[C@@H](C(C)C)NC(=O)[C@@H]2CCCN2C(=O)[C@@H](CC(=O)O)NC(=O)[C@@H](Cc2c[nH]c3ccccc23)NC1=O", "growth inhibition call": "inactive"}, {"smiles": "CC(C)(C)c1ccc(OC[C@@H](O)CN)cc1", "growth inhibition call": "active"}, {"smiles": "COc1ccc(S(=O)(=O)N(C)C[C@@H]2Oc3ccc(NC(=O)Cc4ccccc4)cc3CC(=O)N([C@@H](C)CO)C[C@@H]2C)cc1", "growth inhibition call": "inactive"}, {"smiles": "COc1cc(N2CCC(N3CCN(C)CC3)CC2)ccc1Nc1ncc(Cl)c(Nc2ccccc2S(=O)(=O)C(C)C)n1", "growth inhibition call": "inactive"}, {"smiles": "C[C@H](CO)N1C[C@H](C)[C@H](CN(C)Cc2ccc(C(=O)Nc3ccccc3N)cc2)Oc2ccc(NC(=O)Cn3cnnn3)cc2C1=O", "growth inhibition call": "inactive"}, {"smiles": "O=[N+]([O-])c1cncn1CCN1CCOCC1", "growth inhibition call": "inactive"}, {"smiles": "Cc1oc(=O)oc1CN1CCN(c2cc3c(cc2F)c(=O)c(C(=O)O)c2n3C(C)S2)CC1", "note": "(configuration not stated)", "growth inhibition call": "active"}, {"smiles": "COc1ccc(NC(=O)Nc2ccc3c(c2)CC(=O)N([C@@H](C)CO)C[C@H](C)[C@H](CN(C)S(=O)(=O)c2c(C)noc2C)O3)cc1", "growth inhibition call": "inactive"}, {"smiles": "Cc1csc2c(Cl)ncnc12", "growth inhibition call": "inactive"}, {"smiles": "CN1C(=O)c2cc(NS(C)(=O)=O)ccc2OC[C@H]2O[C@@H](CC(=O)N3CCOCC3)CC[C@H]21", "growth inhibition call": "inactive"}, {"smiles": "CO[C@H]1CN(C)C(=O)c2ccc(NC(=O)Nc3cccc(F)c3)cc2OC[C@H](C)N(C(=O)Nc2c(C)noc2C)C[C@@H]1C", "growth inhibition call": "inactive"}, {"smiles": "O=C(Cn1ccc([N+](=O)[O-])n1)N1CCOCC1", "growth inhibition call": "inactive"}, {"smiles": "COc1ccc(S(=O)(=O)Nc2ccc3c(c2)CC(=O)N([C@@H](C)CO)C[C@H](C)[C@@H](CN(C)S(C)(=O)=O)O3)cc1", "growth inhibition call": "inactive"}, {"smiles": "Cc1noc(C)c1S(=O)(=O)Nc1ccc2c(c1)C(=O)N([C@H](C)CO)C[C@H](C)[C@H](CN(C)Cc1ccccc1)OCCCC[C@@H](C)O2", "growth inhibition call": "inactive"}, {"smiles": "COc1cccc2c1C(=O)c1c(O)c3c(c(O)c1C2=O)C[C@@](O)(C(=O)CO)C[C@@H]3O[C@H]1C[C@H](N)[C@@H](O)[C@H](C)O1", "growth inhibition call": "active"}, {"smiles": "Cc1noc(C)c1NC(=O)Nc1ccc2c(c1)C(=O)N([C@@H](C)CO)C[C@@H](C)[C@H](CN(C)C(=O)Nc1ccc(C(F)(F)F)cc1)O2", "growth inhibition call": "inactive"}, {"smiles": "C[C@@H]1CN([C@@H](C)CO)C(=O)c2cc(NS(=O)(=O)c3ccccc3)ccc2O[C@@H](C)CCCCO[C@H]1CN(C)S(=O)(=O)c1cn(C)cn1", "growth inhibition call": "inactive"}, {"smiles": "CO[C@H]1/C=C\\O[C@@]2(C)Oc3c(C)c(O)c4c(c3C2=O)[C@]2(C=C(NC(=O)/C(C)=C\\C=C/[C@@H](C)[C@@H](O)[C@@H](C)[C@@H](O)[C@@H](C)[C@@H](OC(C)=O)[C@@H]1C)C4=O)OCC(=O)O2", "growth inhibition call": "active"}, {"smiles": "Cc1noc(C)c1S(=O)(=O)Nc1ccc2c(c1)C(=O)N([C@@H](C)CO)C[C@@H](C)[C@@H](CN(C)S(C)(=O)=O)OCCCC[C@@H](C)O2", "growth inhibition call": "inactive"}, {"smiles": "COc1cc(-c2cc(=O)c3c(=O)cc(-c4ccc(O)c(OC)c4)n(CCc4ccccc4)c3s2)ccc1O", "growth inhibition call": "inactive"}, {"smiles": "COc1ccc(S(=O)(=O)N(C)C[C@@H]2Oc3c(NS(=O)(=O)c4ccc(C)cc4)cccc3C(=O)N([C@H](C)CO)C[C@@H]2C)cc1", "growth inhibition call": "inactive"}, {"smiles": "CC(=O)N(C)C1(c2ccccc2)CCN(CCC[C@]2(c3ccc(Cl)c(Cl)c3)CCCN(C(=O)c3ccccc3)C2)CC1", "growth inhibition call": "inactive"}, {"smiles": "COc1ccc(C#Cc2ccc3c(c2)[C@]2(C(=O)N3)[C@H](C(=O)O)[C@H]3C(=O)O[C@H](c4ccccc4)[C@H](c4ccccc4)N3[C@@H]2c2ccc(O)cc2)cc1", "growth inhibition call": "inactive"}, {"smiles": "C[C@H]1CN([C@@H](C)CO)C(=O)Cc2cc(NC(=O)Nc3ccc(F)cc3)ccc2O[C@H]1CN(C)S(=O)(=O)c1cn(C)cn1", "growth inhibition call": "inactive"}, {"smiles": "C[C@H](CO)N1C[C@H](C)[C@H](CN(C)S(=O)(=O)c2cn(C)cn2)Oc2ncc(-c3cc4ccccc4o3)cc2C1=O", "growth inhibition call": "inactive"}]}]}
